Experimental data: PubChem BioAssay (Tox21)
Records with an inconclusive call do not appear. Active and inactive are the calls of the source. Calls follow the shape of the full dose curve.

Tests used:
[1] = molecular target: Acetylcholinesterase (Homo sapiens) (UniProt P22303); test: Acetylcholinesterase (AChE) small molecule antagonists: colormetric cell-based qHTS assay (AID 1347395); also: nearly all actives have a fitted effect of over 30% in size
Summary of the method: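 SH-SY5Y cells attached overnight, exposed to compound 30 min at 37 C, then given DTNB/acetylthiocholine; after 90 min at 37 C, colorimetric thiocholine read gives cellular AChE activity.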

[2] = molecular target: Acetylcholinesterase (Homo sapiens) (UniProt P22303); test: Acetylcholinesterase (AChE) small molecule antagonists: enzyme-based qHTS assay (AID 1347397); details: Potency: AChE enzyme activity inhibition; outcome: AChE enzyme activity inhibition; also: nearly all actives have a fitted effect of over 55% in size
Summary of the method: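 rhAChE 50 mU/mL (dispensed) + cpd or DMSO, 30 min RT; add DTNB/acetylthiocholine cocktail, 10 min RT; colorimetric thiocholine readout. qHTS, 1536-well format.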

[3] = molecular target: Acetylcholinesterase (Homo sapiens) (UniProt P22303); test: Acetylcholinesterase (AChE) small molecule antagonists: fluorescence cell-based qHTS assay (AID 1347398); details: Potency: AChE activity; outcome: AChE activity; also: nearly all actives have a fitted effect of over 50% in size
Summary of the method: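 Read-out is Thiolite Green fluorescence at Ex/Em = 490/520 nm, formed by reaction with thiocholine released when cellular AChE in SH-SY5Y cells hydrolyzes acetylthiocholine. Compounds were preincubated 30 min at 37 C before substrate.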

[4] = molecular target: Acetylcholinesterase (Homo sapiens) (UniProt P22303); test: Acetylcholinesterase (AChE) small molecule antagonists: enzyme-based qHTS assay with human liver microsomes (AID 1347399); details: Potency: qHTS inhibition; outcome: qHTS inhibition; also: nearly all actives have a fitted effect of over 60% in size
Summary of the method: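 Recombinant human AChE (50 mU/mL in the enzyme mix) and human liver microsomes (0.25 mg/mL final) were preincubated with compound and NADPH (0.25 mg/mL final) for 30 min at 37 C. Acetylthiocholine/DTNB was then added; thiocholine was read colorimetrically after 10 min at room temperature.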

Measured: Potency

Acetylcholinesterase (Homo sapiens), sequence (P22303 whole entry, looked up): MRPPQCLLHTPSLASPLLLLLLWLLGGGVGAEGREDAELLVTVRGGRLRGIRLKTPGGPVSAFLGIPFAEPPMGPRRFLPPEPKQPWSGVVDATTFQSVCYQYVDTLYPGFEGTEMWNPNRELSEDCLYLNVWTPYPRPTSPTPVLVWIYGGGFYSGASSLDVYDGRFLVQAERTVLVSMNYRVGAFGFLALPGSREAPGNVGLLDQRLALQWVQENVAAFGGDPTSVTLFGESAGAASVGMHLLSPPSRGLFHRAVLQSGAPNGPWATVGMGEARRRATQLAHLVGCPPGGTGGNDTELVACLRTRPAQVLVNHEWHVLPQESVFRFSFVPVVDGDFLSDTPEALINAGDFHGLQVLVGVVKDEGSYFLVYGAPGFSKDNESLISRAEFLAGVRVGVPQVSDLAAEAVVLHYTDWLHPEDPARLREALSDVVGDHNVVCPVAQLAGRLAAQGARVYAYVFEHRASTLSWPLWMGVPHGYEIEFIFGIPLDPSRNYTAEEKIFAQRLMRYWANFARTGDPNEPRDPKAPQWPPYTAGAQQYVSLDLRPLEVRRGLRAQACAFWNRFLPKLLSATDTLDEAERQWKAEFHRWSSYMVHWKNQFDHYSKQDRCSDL

CC(=O)N[C@@H](Cc1ccc(O)cc1)C(=O)O
inactive: [1] | [2] | [3] | [4]

Cc1ccc2n[nH]nc2c1
inactive: [1] | [2] | [3] | [4]

Nc1nc2ccccc2[nH]1
inactive: [1] | [2] | [3] | [4]

Cc1cn([C@@H]2O[C@H](CO)[C@@H](O)[C@@H]2F)c(=O)[nH]c1=O
inactive: [1] | [2] | [3] | [4]

COc1ccc(C(=O)CC(=O)c2ccc(C(C)(C)C)cc2)cc1
inactive: [1] | [2] | [3] | [4]

Nc1ccc(-c2ccc(F)cc2)cc1
inactive: [1] | [2] | [3] | [4]

[Cl][Nd]([Cl])[Cl]
inactive: [1] | [2] | [3] | [4]

Cc1cccc(OCCOc2cccc(C)c2)c1
inactive: [1] | [2] | [3] | [4]

O=Cc1ccc(C(=O)O)cc1
inactive: [1] | [2] | [3] | [4]

CCCCCCCCCCCCO
inactive: [1] | [2] | [3] | [4]

CC1=CCC(C(C)C)=CC1
inactive: [1] | [2] | [3] | [4]

C=C(C)C1CC=C(C)C(OC(C)=O)C1 (stereo not given)
inactive: [1] | [2] | [3] | [4]

CCNc1ccccc1
inactive: [1] | [2] | [3] | [4]

Cc1ccc(C)c(O)c1C
inactive: [1] | [2] | [3] | [4]

CCCOc1ccc(S(=O)(=O)N2CCN(CC)CC2)cc1-c1nc2c(CC)n(Cc3ccccn3)nc2c(=O)[nH]1
inactive: [1] | [2] | [3] | [4]

c1ccc2cnncc2c1
inactive: [1] | [2] | [3] | [4]

CCCC(=O)Nc1ccc(O)c(C(C)=O)c1
inactive: [1] | [2] | [3] | [4]

CCCC(=O)O[C@]1(C(=O)CC)CC[C@H]2[C@@H]3CCC4=CC(=O)CC[C@]4(C)[C@H]3[C@@H](O)C[C@@]21C
inactive: [1] | [2] | [3] | [4]

CNC(=S)NN
inactive: [1] | [2] | [3] | [4]

CC(C)c1cc(C(C)C)cc(C(C)C)c1
inactive: [1] | [2] | [3] | [4]

CN(C)C(=O)CNC(=O)Cc1ccccc1
inactive: [1] | [2] | [3] | [4]

O=S(=O)(Oc1ccc(Cl)cc1)c1ccccc1
inactive: [1] | [2] | [3] | [4]

CN(C)c1ccc(CCO)cc1
inactive: [1] | [2] | [3] | [4]

S=C(NC1CCCCC1)NC1CCCCC1
inactive: [1] | [2] | [3] | [4]

CNC(=O)[C@H]1O[C@@H](n2cnc3c(NCc4cc(Cl)ccc4OCc4cc(C)no4)ncnc32)[C@H](O)[C@@H]1N
inactive: [1] | [2] | [3] | [4]

COc1ccc(Cl)cc1C(=O)NCCc1ccc(S(=O)(=O)NC(=O)NC2CCCCC2)cc1
inactive: [1] | [2] | [3] | [4]

CN1CCN(C)CC1
inactive: [1] | [2] | [3] | [4]

Oc1ccc2c(c1)OCO2
inactive: [1] | [2] | [3] | [4]

CC(C)c1cccc(C(C)C)c1N1C(=O)c2ccc(O)cc2C1=O
inactive: [1] | [2] | [3] | [4]

Brc1cc(Oc2cc(Br)c(Br)c(Br)c2Br)c(Br)c(Br)c1Br
inactive: [1] | [2] | [3] | [4]

CC(=O)CC(C)(C)O
inactive: [1] | [2] | [3] | [4]

Nc1cc(Cl)c([N+](=O)[O-])cc1O
inactive: [1] | [2] | [3] | [4]

OC[C@@H](O)[C@@H](O[C@@H]1O[C@H](CO)[C@H](O)[C@H](O)[C@H]1O)[C@H](O)[C@@H](O)CO
inactive: [1] | [2] | [3] | [4]

C/C(=C(\CCO)SS/C(CCO)=C(\C)N(C=O)Cc1cnc(C)nc1N)N(C=O)Cc1cnc(C)nc1N
inactive: [1] | [2] | [3] | [4]

O=C(O)c1ccc2cc(O)ccc2c1
inactive: [1] | [2] | [3] | [4]

COc1cc(-c2ccc(=O)[nH]n2)ccc1OC(F)F
inactive: [1] | [2] | [3] | [4]

Cc1cc(SC2=C(O)C[C@@](CCc3ccc(N)cc3)(C(C)C)OC2=O)c(C(C)(C)C)cc1CO
inactive: [1] | [2] | [3] | [4]

CSc1cnc(C)cn1
inactive: [1] | [2] | [3] | [4]

Clc1ccc2cc3ccccc3cc2c1
inactive: [1] | [2] | [3] | [4]

COc1ccc(OC)c(N=Nc2c(O)ccc3ccccc23)c1
inactive: [1] | [2] | [3] | [4]

O=C(CN1CCNCC1)NC1CCCCC1
inactive: [1] | [2] | [3] | [4]

CC1(C)[C@@H]2CC[C@]3(C2)[C@@H]1C(=O)CCC3(C)C
inactive: [1] | [2] | [3] | [4]

CC(C)=CCCC(C)CC(=O)O (stereo not given)
inactive: [1] | [2] | [3] | [4]

Cc1c(Nc2ncccc2C(=O)O)cccc1C(F)(F)F
inactive: [1] | [2] | [3] | [4]

CC(O)CC(C)O (stereo not given)
inactive: [1] | [2] | [3] | [4]

CC1=Nc2ccc3ccccc3c2C1(C)C
inactive: [1] | [2] | [3] | [4]

C=C(C)C(=O)OCC1CCCO1 (stereo not given)
inactive: [1] | [2] | [3] | [4]

COc1nc(N)nc2nc[nH]c12
inactive: [1] | [2] | [3] | [4]

O=C1CCCCC1
inactive: [1] | [2] | [3] | [4]

OCCCCCO
inactive: [1] | [2] | [3] | [4]

CCCCCCCCCCCCN1CCCC1=O
inactive: [1] | [2] | [3] | [4]

CCCC(CCC)(C(=O)OCC)C(=O)OCC
inactive: [1] | [2] | [3] | [4]

CCCCCCC(C)O (stereo not given)
inactive: [1] | [2] | [3] | [4]

C=C(C)C(=O)OCCN(C)C
inactive: [1] | [2] | [3] | [4]

CC(c1cc2ccccc2s1)N(O)C(N)=O (stereo not given)
inactive: [1] | [2] | [3] | [4]

CCCCC[C@H](O)/C=C/[C@H]1[C@H](O)CC(=O)[C@@H]1C/C=C\CCCC(=O)O
inactive: [1] | [2] | [3] | [4]

CC(C)c1ccc(C=O)cc1
inactive: [1] | [2] | [3] | [4]

c1ccc2cc3c(ccc4ccccc43)cc2c1
inactive: [1] | [2] | [3] | [4]

Cc1ccc(Cl)c(N)c1Cl
inactive: [1] | [2] | [3] | [4]

CC(O)(c1ccc(Cl)cc1)c1ccc(Cl)cc1
inactive: [1] | [2] | [3] | [4]
